Results published in PubChem BioAssay (NCATS).
Records with an inconclusive call do not appear. Entries that show only a call come without a potency. Calls of active or inactive are those of the source. Unless noted, the call rests on the fitted dose curve; in most records, active means well fitted curve in the direction sought with a large enough effect; inconclusive means small, poorly fitted or top-dose-only effect, or another doubt; inactive means no such curve, though single readings can be large; an effect the other way counts as inactive or inconclusive.

Experiments:
[1] = A High-Content qHTS Against Drug Library for the Identification of Small Molecules that Inhibit DYT1 Early Onset Primary Dystonia-Associated Cell Pathology (AID 1645839; calls by dose curve)
Procedure, shortened: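 High-content imaging quantified EGFP-TorsinA mislocalization in HEK293-derived cells inducibly expressing DYT1 mutant torsinA, after 48 h exposure to compound given together with tetracycline induction. Cell count served as a toxicity channel alongside %pathology.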

[2] = biological target: Cytochrome P450 2D6 (Homo sapiens) (UniProt P10635); test: Cytochrome P450 family 2 subfamily D member 6 (CYP2D6) small molecule antagonists: luciferase biochemical (cell-free) qHTS assay (AID 1645840; active means well fitted curve in the direction sought with a large enough effect in the repeat runs; an effect the other way counts as inactive or inconclusive; further: nearly all actives have a fitted effect of over 55% in size; further: potency means the concentration at half of the fitted maximal effect)
Cytochrome P450 2D6 (Homo sapiens), sequence (P10635 whole entry, looked up): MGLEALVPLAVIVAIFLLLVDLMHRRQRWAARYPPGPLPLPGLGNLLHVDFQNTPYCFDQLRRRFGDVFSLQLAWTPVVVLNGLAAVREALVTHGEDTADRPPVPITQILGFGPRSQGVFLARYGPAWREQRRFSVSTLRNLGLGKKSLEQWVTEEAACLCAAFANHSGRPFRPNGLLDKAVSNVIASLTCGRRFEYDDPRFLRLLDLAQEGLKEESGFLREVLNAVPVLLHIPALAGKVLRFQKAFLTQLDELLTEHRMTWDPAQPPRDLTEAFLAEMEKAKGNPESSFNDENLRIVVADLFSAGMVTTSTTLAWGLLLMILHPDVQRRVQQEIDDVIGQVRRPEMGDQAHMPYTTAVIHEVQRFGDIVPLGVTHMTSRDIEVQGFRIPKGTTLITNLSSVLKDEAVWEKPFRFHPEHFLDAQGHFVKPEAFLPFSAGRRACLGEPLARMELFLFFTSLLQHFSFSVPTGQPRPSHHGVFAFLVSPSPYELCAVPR
Procedure, shortened: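 P450-Glo CYP2D6 system: proluciferin substrate converted by enzyme to luciferin, read by luminescence proportional to activity. Enzyme-substrate mix with compound 10 min at room temperature, then NADPH regeneration 1 h before detection reagent.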

[3] = biological target: Cytochrome P450 2C9 (Homo sapiens) (UniProt P11712); test: Cytochrome P450 family 2 subfamily C member 9 (CYP2C9) small molecule antagonists: luciferase biochemical (cell-free) qHTS assay (AID 1645842; active means well fitted curve in the direction sought with a large enough effect in the repeat runs; an effect the other way counts as inactive or inconclusive; further: nearly all actives have a fitted effect of over 55% in size; further: potency means the concentration at half of the fitted maximal effect)
Cytochrome P450 2C9 (Homo sapiens), sequence (P11712 whole entry, looked up): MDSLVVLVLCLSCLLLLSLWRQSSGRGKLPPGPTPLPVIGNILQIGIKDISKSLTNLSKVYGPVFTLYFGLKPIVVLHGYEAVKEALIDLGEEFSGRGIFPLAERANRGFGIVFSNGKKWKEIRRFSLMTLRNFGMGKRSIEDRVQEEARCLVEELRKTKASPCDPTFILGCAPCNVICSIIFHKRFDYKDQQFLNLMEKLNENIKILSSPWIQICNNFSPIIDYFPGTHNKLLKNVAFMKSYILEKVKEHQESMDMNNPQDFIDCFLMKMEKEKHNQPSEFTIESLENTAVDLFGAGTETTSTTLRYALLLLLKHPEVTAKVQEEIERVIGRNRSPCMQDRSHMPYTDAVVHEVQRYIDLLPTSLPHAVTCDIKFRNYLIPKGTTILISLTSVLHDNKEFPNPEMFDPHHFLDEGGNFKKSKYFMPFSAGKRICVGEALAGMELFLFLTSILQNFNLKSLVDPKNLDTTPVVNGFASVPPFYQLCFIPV
Procedure, shortened: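 P450-Glo CYP2C9 system: proluciferin substrate with enzyme in mix containing 0.4% BSA, 10 min at room temperature, then NADPH regeneration solution added and incubated 1 h at 37C. Detection reagent stopped reaction; luminescence read after 20 min as RLU.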

[4] = Cytotoxicity counterscreen for inhibitors of SARS-CoV-2 cell entry (AID 1645845; calls by dose curve; further: nearly all actives have a fitted effect of over 50% in size)
Procedure, shortened: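 ATP-content luminescence (ATPLite 1step, 15 min RT) read after 48 h compound exposure of Expi293F cells stably expressing human ACE2; normalized to cells-only wells and media-only wells.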

[5] = Primary qHTS to identify inhibitors of SARS-CoV-2 cell entry (AID 1645846; calls by dose curve; further: nearly all actives have a fitted effect of over 45% in size; further: potency means the concentration at half of the fitted maximal effect); conditions: activity change, negative = inhibition: at 57.1 µM (top of the series) unless noted
Procedure, shortened: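 HEK293-ACE2 (Expi293F, stable hACE2), 1500 cells/well, o/n 37C; cpd 23 nL pin, 1 h; MLV-PP w/ SARS-CoV-2-S (Wuhan-Hu-1, Δ19 C-term); 48 h 37C; Bright-Glo luminescence; normalized vs S-PP and bald PP.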

[6] = Primary qHTS for inhibitors of nuclear receptor binding SET domain protein 2 (NSD2) in an isogenic RCH-ACV NSD2 p.E1099K mutant (9B) (AID 1645876); further: nearly all actives have a fitted effect of over 70% in size; further: potency means the concentration at half of the fitted maximal effect
[7] = Primary qHTS for inhibitors of nuclear receptor binding SET domain protein 2 (NSD2) in an RCH-ACV wild type WT cells (2C) (AID 1645877); further: nearly all actives have a fitted effect of over 70% in size; further: potency means the concentration at half of the fitted maximal effect
[8] = Primary qHTS for small molecule stabilizers of the endoplasmic reticulum resident proteome: Secreted ER Calcium Modulated Protein (SERCaMP) assay (AID 1508630)
Procedure, shortened: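 The SH-SY5Y reporter protocol was run at 3 concentrations up to 38.3 uM (primary) or 11 concentrations (follow-up): 16 h compound, 100 nM thapsigargin for 4 h, then extracellular luciferase luminescence.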

[9] = biological target: Cytochrome P450 3A4 (Homo sapiens) (UniProt P08684); test: Cytochrome P450 family 3 subfamily A member 4 (CYP3A4) small molecule antagonists: luciferase qHTS assay (AID 1645841; active means well fitted curve in the direction sought with a large enough effect in the repeat runs; an effect the other way counts as inactive or inconclusive; further: nearly all actives have a fitted effect of over 45% in size)
Cytochrome P450 3A4 (Homo sapiens), sequence (P08684 whole entry, looked up): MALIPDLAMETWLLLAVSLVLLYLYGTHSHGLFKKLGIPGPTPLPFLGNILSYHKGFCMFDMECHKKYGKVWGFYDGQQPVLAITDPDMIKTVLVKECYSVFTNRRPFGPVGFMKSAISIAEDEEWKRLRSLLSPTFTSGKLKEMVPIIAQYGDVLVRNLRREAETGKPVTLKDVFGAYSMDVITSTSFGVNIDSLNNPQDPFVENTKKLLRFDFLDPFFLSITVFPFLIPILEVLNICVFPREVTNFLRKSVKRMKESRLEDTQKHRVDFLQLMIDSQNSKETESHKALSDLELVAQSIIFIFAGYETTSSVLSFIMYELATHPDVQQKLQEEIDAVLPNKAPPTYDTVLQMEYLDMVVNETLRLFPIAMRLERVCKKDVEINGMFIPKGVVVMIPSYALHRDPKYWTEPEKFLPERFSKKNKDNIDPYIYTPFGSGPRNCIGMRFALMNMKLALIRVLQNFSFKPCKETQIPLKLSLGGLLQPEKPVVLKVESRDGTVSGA
Procedure, shortened: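 Luminescent CYP3A4 activity readout: compounds plus enzyme-substrate mix 10 min at room temperature, reaction started with NADPH regenerating system for 1 h, stopped with detection reagent, read after 20 min. Ketoconazole served as control.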

With C[C@]12CC[C@H]3[C@@H](CC[C@@]45O[C@H]4C(O)=C(C#N)C[C@]35C)[C@H]1CC[C@H]2O the outcome [1] was “inactive”, the Potency [2] was “inactive” and the Potency [3] was “inactive”. The Potency [4] was “inactive”, the activity change, negative = inhibition [5] was -26.2% and the Potency [6] was 15 µM (active). The Potency [7] was 10.6 µM (active).

In the case of COC(=O)[C@@H](N)CCCN/C(N)=N/[N+](=O)[O-], the outcome [1] is reported as “inactive”, the Potency [2] is reported as “inactive” and the Potency [6] is reported as “inactive”. The Potency [7] was “inactive”.

In the case of c1ccc(CN2CCNCC2)cc1, the outcome [1] is reported as “inactive”, the Potency [3] is reported as “inactive” and the Potency [6] is reported as “inactive”. The Potency [7] was “inactive”.

With CC(=O)OCC1=C(C(=O)O)N2C(=O)[C@@H](N)[C@H]2SC1 the outcome [1] was “inactive”, the Potency [2] was 5.35 µM (active) and the Potency [3] was “inactive”. For the same compound, the Potency [6] was “inactive” and the Potency [7] was “inactive”.

For CC(C)(N)Cc1ccccc1Cl, the outcome [1] was “inactive”, the Potency [3] was “inactive” and the Potency [6] was “inactive”. The Potency [7] was “inactive”.

For Oc1ccc(Cl)cc1, the outcome [1] was “inactive”, the Potency [2] was “inactive” and the Potency [3] was “inactive”. For the same compound, the Potency [4] was “inactive”, the activity change, negative = inhibition [5] was -1.58% and the Potency [6] was “inactive”. The Potency [7] was “inactive”.

For COc1cccc(C(=O)CCN[C@@H](C)[C@H](O)c2ccccc2)c1, the Potency [8] was “inactive”, the Potency [3] was 30.9 µM (active) and the Potency [4] was “inactive”. The Potency [6] was 16.8 µM (active) and the Potency [7] was 9.44 µM (active).

With O=c1c(C2CC(c3ccc(-c4ccc(Br)cc4)cc3)Cc3ccccc32)c(O)sc2ccccc12 (stereo not given) the Potency [8] was “inactive”, the Potency [3] was 9.77 µM (active) and the Potency [5] was 14.1 µM (active).

With O=[N+]([O-])O[C@H]1CO[C@H]2[C@@H]1OC[C@H]2O[N+](=O)[O-] the outcome [1] was “inactive”, the Potency [2] was “inactive” and the Potency [9] was “inactive”. The Potency [3] was “inactive”, the activity change, negative = inhibition [5] was -33.3% and the Potency [6] was “inactive”. The Potency [7] was “inactive”.

For Nc1ccccc1C(=O)O, the outcome [1] was “inactive”, the Potency [2] was “inactive” and the Potency [3] was “inactive”.

In the case of CC[N+]1(CC)CCC(OC(=O)C(O)(c2ccccc2)c2ccccc2)C1 (stereo not given), the outcome [1] is reported as “inactive”, the Potency [2] is reported as 12.9 µM (active) and the Potency [3] is reported as “inactive”. The Potency [6] was “inactive” and the Potency [7] was “inactive”.

In the case of CN1CC[C@]23c4c5ccc(O)c4O[C@H]2[C@@H](O)C=C[C@H]3[C@H]1C5, the outcome [1] is reported as “inactive”.
